Several values for one entry are separate records, joined by “and”; a condition that tells them apart may be missing. Equal entries are not always repeated. Inconclusive results are not listed. Activity calls are given as the source filed them. Unless noted, the call rests on the fitted dose curve; in most records, active means well fitted curve in the direction sought with a large enough effect in the repeat runs; inconclusive means weak or mixed curves; inactive means no such curve, though single readings can be large; an effect the other way counts as inactive or inconclusive.
Legend:
[1] = qHTS assay to identify small molecule agonists of the peroxisome proliferator-activated receptor delta (PPARd) signaling pathway - cell viability counter screen (AID 743211); further: nearly all actives have a fitted effect of over 55% in size; further: potency means the concentration at half of the fitted maximal effect
Method in brief: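 PPARd-bla HEK293H cells (3000/well) were pre-incubated 5 h at 37 C, then exposed to compound for 17 h at 37 C. After 2 h with LiveBLAzer substrate, CellTiter-Glo was added to the same wells; luminescence read after 30 min at room temperature.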

[2] = target: Peroxisome proliferator-activated receptor delta (Homo sapiens) (UniProt Q03181); experiment: qHTS assay to identify small molecule agonists of the peroxisome proliferator-activated receptor delta (PPARd) signaling pathway (AID 743212; calls by dose curve; further: on the % scale 0 is the no-effect control and ±100 the full control effect)
Method in brief: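 Quantitative high-throughput agonist screen in a HEK293H beta-lactamase reporter line under UAS control. Compounds in DMSO, at 37 C. Fluorescence read after 2 h with FRET substrate at room temperature.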

[3] = target: Peroxisome proliferator-activated receptor delta (Homo sapiens) (UniProt Q03181); experiment: qHTS assay to identify small molecule antagonists of the peroxisome proliferator-activated receptor delta (PPARd) signaling pathway (AID 743215; active means well fitted inhibition curve with a large enough effect in the signal ratio in the repeat runs, not every such curve was filed as active; the % refers to the signal ratio;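 further: cells stimulated with agonist L165041 at 300 nM final during compound exposure; series mostly up to about 62 µM; on the % scale 0 is the no-effect control and ±100 the full control effect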)
Method in brief: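 Read-out is beta-lactamase FRET fluorescence, measured 2 h after substrate addition at room temperature. Beforehand, UAS-bla HEK293H cells carrying the PPARd reporter were exposed to compounds with L165041 at 300 nM final for 17 h at 37 C.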

[4] = target: Bile acid receptor (Homo sapiens) (UniProt Q96RI1); experiment: qHTS assay to identify small molecule antagonists of the farnesoid-X-receptor (FXR) signaling pathway (AID 743217; active means well fitted inhibition curve with a large enough effect in the signal ratio in the repeat runs, not every such curve was filed as active; the % refers to the signal ratio; further: potency means the concentration at half of the fitted maximal effect)
Method in brief: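 HEK 293T FXR-UAS-bla, 5000 cells/well; compound + CDCA 50 uM final; 16 h, 37 °C; B/G FRET substrate 2 h RT; fluorescence.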

[5] = qHTS assay to identify small molecule agonists of the farnesoid-X-receptor (FXR) signaling pathway - cell viability counter screen (AID 743218); further: nearly all actives have a fitted effect of over 45% in size; further: potency means the concentration at half of the fitted maximal effect
Method in brief: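 HEK 293T FXR-bla cells; 5 h pre-incubation, 16 h compound exposure at 37 C; LiveBLAzer substrate 2 h RT, then CellTiter-Glo 30 min RT, luminescence.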

[6] = qHTS assay to identify small molecule antagonists of the farnesoid-X-receptor (FXR) signaling pathway - cell viability counter screen (AID 743221; active means well fitted cell-killing curve with a large enough effect in the repeat runs, not every such curve was filed as active; further: nearly all actives have a fitted effect of over 50% in size; further: potency means the concentration at half of the fitted maximal effect)
Method in brief: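 GeneBLAzer FXR-UAS-bla HEK 293T cells, compound plus chenodeoxycholic acid (50 uM final), 16 h at 37 C. CellTiter-Glo added to the same wells after the beta-lactamase read; luminescence read after 30 min at room temperature as viability.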

[7] = qHTS assay to identify small molecule antagonists of the vitamin D receptor (VDR) signaling pathway - cell viability counter screen (AID 743225); further: nearly all actives have a fitted effect of over 50% in size; further: potency means the concentration at half of the fitted maximal effect
Method in brief: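 VDR-UAS-bla HEK 293T cells were plated and incubated 4 h at 37C, then dosed with compound plus 3 nM (final) 1-alpha,25-dihydroxyvitamin D3 for 16 h. After the 2 h beta-lactamase read, viability in the same wells was read as CellTiter-Glo luminescence after 30 min at room temperature.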

[8] = qHTS assay to identify small molecule agonists of the NFkB signaling pathway - cell viability counter screen (AID 1159515; calls by dose curve; further: nearly all actives have a fitted effect of over 55% in size; further: potency means the concentration at half of the fitted maximal effect)
Method in brief: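 Luminescence from CellTiter-Glo (30 min, room temperature) gives viability, measured in the same wells as the beta-lactamase reporter read. Cells were NFkB-bla ME-180, 2,000 per well, treated 5 hr with compounds.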

[9] = target: Nuclear receptor ROR-gamma (Homo sapiens) (UniProt P51449); experiment: qHTS assay to identify small molecule antagonists of the retinoid-related orphan receptor gamma (ROR-gamma) signaling pathway (AID 1159521; further: nearly all actives have a fitted effect of over 50% in size; further: potency means the concentration at half of the fitted maximal effect)
Method in brief: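 Tet-on ROR-gamma CHO cells with ROR response element-luciferase reporter; compounds added 2 hr before 1 uM doxycycline induction, then 16 hr at 37 C. Antagonism scored as decreased ONE-Glo luminescence.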

[10] = qHTS assay to identify small molecule agonists of the AP-1 signaling pathway - cell viability counter screen (AID 1159525; calls by dose curve; further: nearly all actives have a fitted effect of over 55% in size)
Method in brief: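 AP-1-bla ME-180 cells in Opti-MEM with 0.5% dialyzed FBS, compound exposure 5 h at 37 C in 15-point titration. Viability read in the same wells as ATP content by CellTiter-Glo luminescence, normalised to tetra-n-octylammonium bromide and DMSO controls.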

[11] = qHTS assay to identify small molecule agonists of the AP-1 signaling pathway (AID 1159526; calls by dose curve; further: on the % scale 0 is the no-effect control and ±100 the full control effect)
[12] = target: Retinoic acid receptor RXR-alpha (Homo sapiens) (UniProt P19793); experiment: qHTS assay to identify small molecule agonists of the RXR signaling pathway (AID 1159527; calls by dose curve; further: on the % scale 0 is the no-effect control and ±100 the full control effect; nearly all actives have a fitted effect of over 35% in size)
Method in brief: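 GeneBLAzer RXR-alpha-UAS-bla HEK 293T cells in 2% charcoal-stripped FBS medium were exposed to compounds for 16 hr at 37 C in agonist mode. Beta-lactamase reporter read as 460/530 nm FRET ratio after 2 hr substrate loading.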

[13] = qHTS assay to identify small molecule antagonists of the peroxisome proliferator-activated receptor delta (PPARd) signaling pathway - cell viability counter screen (AID 743213); further: nearly all actives have a fitted effect of over 50% in size; further: potency means the concentration at half of the fitted maximal effect
Method in brief: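 HEK293H PPARd UAS-bla cells, 5 h pre-incubation, compound + L165041 300 nM final, 17 h 37 C; B/G FRET substrate 2 h RT; then CellTiter-Glo 30 min RT, luminescence.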

[14] = qHTS assay to identify small molecule antagonists of the retinoid-related orphan receptor gamma (ROR-gamma) signaling pathway - cell viability counter screen (AID 1159520)
Method in brief: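 Tet-on ROR gamma CHO cells were given compounds for 2 hr, then doxycycline hyclate at 1 uM final, and incubated 16 hr at 37 C. Viability was measured as ATP content by CellTiter-Glo luminescence.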

[15] = target: Bile acid receptor (Homo sapiens) (UniProt Q96RI1); experiment: qHTS assay to identify small molecule agonists of the farnesoid-X-receptor (FXR) signaling pathway (AID 743220; active means well fitted activation curve with a large enough effect in the signal ratio in the repeat runs, not every such curve was filed as active; the % refers to the signal ratio; further: potency means the concentration at half of the fitted maximal effect)
Method in brief: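 Beta-lactamase reporter under UAS control in GeneBLAzer FXR HEK 293T cells (5000/well) measured with LiveBLAzer FRET substrate after 2 h at room temperature. Compound exposure lasted 16 h at 37C.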

[16] = target: Vitamin D3 receptor (Homo sapiens) (UniProt P11473); experiment: qHTS assay to identify small molecule agonists of the vitamin D receptor (VDR) signaling pathway (AID 743222; calls by dose curve; further: on the % scale 0 is the no-effect control and ±100 the full control effect)
Method in brief: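 VDR-bla cells, 2,000/well; 4 h preincubation 37C; cpd (DMSO) 16 h; LiveBLAzer B/G substrate 2 h RT; fluorescence intensity read.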

[17] = qHTS assay to identify small molecule agonists of the vitamin D receptor (VDR) signaling pathway - cell viability counter screen (AID 743224); further: nearly all actives have a fitted effect of over 50% in size; further: potency means the concentration at half of the fitted maximal effect
Method in brief: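 Luminescence from CellTiter-Glo, read after 30 min at room temperature, reports viability of VDR-bla cells treated with compounds for 16 h at 37C in the wells used for the beta-lactamase FRET read.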

[18] = target: Vitamin D3 receptor (Homo sapiens) (UniProt P11473); experiment: qHTS assay to identify small molecule antagonists of the vitamin D receptor (VDR) signaling pathway (AID 743223; active means well fitted inhibition curve with a large enough effect in the signal ratio in the repeat runs, not every such curve was filed as active; the % refers to the signal ratio; further: on the % scale 0 is the no-effect control and ±100 the full control effect)
Method in brief: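 VDR-bla cells were treated with compound plus 3 nM final 1alpha,25-dihydroxyvitamin D3 for 16 h at 37C. Beta-lactamase reporter read by B/G FRET substrate fluorescence after 2 h at room temperature. qHTS format.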

Sequence of Bile acid receptor (Homo sapiens) (Q96RI1 whole entry, looked up): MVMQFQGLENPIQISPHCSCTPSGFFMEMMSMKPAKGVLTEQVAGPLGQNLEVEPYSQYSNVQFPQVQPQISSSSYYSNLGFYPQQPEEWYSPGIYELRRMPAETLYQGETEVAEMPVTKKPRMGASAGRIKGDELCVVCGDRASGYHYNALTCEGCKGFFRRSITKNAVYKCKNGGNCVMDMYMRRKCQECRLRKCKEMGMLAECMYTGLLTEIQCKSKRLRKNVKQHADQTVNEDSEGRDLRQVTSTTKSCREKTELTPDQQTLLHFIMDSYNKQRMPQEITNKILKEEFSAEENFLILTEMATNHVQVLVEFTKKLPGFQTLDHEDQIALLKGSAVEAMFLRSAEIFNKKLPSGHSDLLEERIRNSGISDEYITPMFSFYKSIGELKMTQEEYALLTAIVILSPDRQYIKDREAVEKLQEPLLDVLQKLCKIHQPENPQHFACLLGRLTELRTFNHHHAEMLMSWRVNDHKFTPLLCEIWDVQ
Sequence of Vitamin D3 receptor (Homo sapiens) (P11473 whole entry, looked up): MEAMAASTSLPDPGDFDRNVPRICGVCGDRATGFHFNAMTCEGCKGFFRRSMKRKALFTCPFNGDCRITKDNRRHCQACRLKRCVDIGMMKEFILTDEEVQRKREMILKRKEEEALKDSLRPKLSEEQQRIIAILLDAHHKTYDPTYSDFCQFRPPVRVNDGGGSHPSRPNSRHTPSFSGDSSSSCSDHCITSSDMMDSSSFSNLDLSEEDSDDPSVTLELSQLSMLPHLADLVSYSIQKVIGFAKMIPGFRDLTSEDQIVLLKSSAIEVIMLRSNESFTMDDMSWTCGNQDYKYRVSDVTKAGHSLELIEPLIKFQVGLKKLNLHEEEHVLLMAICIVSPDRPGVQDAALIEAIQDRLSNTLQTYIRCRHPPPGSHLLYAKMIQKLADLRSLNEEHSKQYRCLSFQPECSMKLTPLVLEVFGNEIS
Sequence of Retinoic acid receptor RXR-alpha (Homo sapiens) (P19793 whole entry, looked up): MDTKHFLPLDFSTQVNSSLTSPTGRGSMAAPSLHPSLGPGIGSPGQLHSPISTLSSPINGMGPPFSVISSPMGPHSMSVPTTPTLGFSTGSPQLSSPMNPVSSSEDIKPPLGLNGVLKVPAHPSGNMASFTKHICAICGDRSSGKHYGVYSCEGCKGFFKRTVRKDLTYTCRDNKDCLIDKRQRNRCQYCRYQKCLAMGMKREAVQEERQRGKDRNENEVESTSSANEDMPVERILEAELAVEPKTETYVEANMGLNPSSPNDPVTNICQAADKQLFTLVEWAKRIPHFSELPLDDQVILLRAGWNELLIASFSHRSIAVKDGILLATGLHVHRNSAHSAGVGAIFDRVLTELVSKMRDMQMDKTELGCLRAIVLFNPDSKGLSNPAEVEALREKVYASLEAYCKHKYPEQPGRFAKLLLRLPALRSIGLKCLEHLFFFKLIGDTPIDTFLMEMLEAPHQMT
Sequence of Peroxisome proliferator-activated receptor delta (Homo sapiens) (Q03181 whole entry, looked up): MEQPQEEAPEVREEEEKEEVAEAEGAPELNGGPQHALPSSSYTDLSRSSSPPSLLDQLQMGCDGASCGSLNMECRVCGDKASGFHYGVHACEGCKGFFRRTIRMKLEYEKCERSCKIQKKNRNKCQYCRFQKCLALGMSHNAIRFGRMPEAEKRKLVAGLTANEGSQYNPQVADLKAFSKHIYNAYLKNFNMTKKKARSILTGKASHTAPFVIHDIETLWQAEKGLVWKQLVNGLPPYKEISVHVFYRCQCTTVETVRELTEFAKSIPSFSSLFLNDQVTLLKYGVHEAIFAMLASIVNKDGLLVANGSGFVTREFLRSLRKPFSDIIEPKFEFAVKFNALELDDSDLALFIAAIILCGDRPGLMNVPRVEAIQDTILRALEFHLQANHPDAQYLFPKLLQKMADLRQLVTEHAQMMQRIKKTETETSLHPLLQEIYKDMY

C[C@@H](O)[C@H](N)C(=O)O
inactive: Potency [1] | Potency [2] | Potency [3] | Potency [4] | Potency [5] | Potency [6] | Potency [7] | Potency [8] | activity change, negative = inhibition [9] 1.16% [at 19 µM] | viability change, negative = cytotoxic [10] 3.86% [at 15.8 µM] | activation [11] -7.74% [at 15.8 µM] | activation [12] 0.146% [at 15.8 µM]

FC(F)(F)c1cccc(Cl)c1
inactive: Potency [1] | Potency [2] | Potency [13] | Potency [3] | Potency [4] | Potency [6] | Potency [7] | Potency [8] | Potency [14] | Potency [10] | Potency [11] | Potency [12]

OC[C@H]1O[C@H](O[C@H]2O[C@H](CO)[C@@H](O)[C@H](O)[C@H]2O)[C@H](O)[C@@H](O)[C@@H]1O
inactive: Potency [1] | Potency [4] | Potency [15] | Potency [6] | Potency [16] | Potency [17] | Potency [7] | Potency [8] | Potency [14] | Potency [10] | Potency [11]

C1CCC(SSC2CCCCC2)CC1
inactive: Potency [1] | Potency [2] | Potency [13] | Potency [3] | Potency [6] | Potency [16] | Potency [17] | Potency [7] | Potency [8] | Potency [9] | Potency [10] | Potency [11] | Potency [12]

Fc1ccc(C(c2ccc(F)cc2)N2CCNCC2)cc1
inactive: Potency [16] | Potency [8] | Potency [14] | Potency [9] | Potency [10] | Potency [11] | Potency [12]
active: Potency [1] 7.5 µM | Potency [13] 15 µM | Potency [4] 29.8 µM | Potency [6] 26.6 µM | Potency [17] 26.6 µM | Potency [7] 16.9 µM

Cc1c2ccccc2c(C)c2c1ccc1ccccc12
active: Potency [1] 48.5 µM and 38.9 µM | Potency [5] 21.9 µM | Potency [15] 48.5 µM | Potency [6] 43.6 µM | Potency [7] 43.2 µM and 19.5 µM | Potency [8] 12.2 µM | Potency [9] 24.1 µM and 21.7 µM
inactive: Potency [10]

CC(=O)CC(=O)Nc1ccc(S(=O)(=O)O)cc1
inactive: Potency [1] | Potency [13] | Potency [3] | Potency [5] | Potency [6] | Potency [16] | Potency [18] | Potency [17] | Potency [7] | Potency [8] | Potency [14] | Potency [10] | Potency [11] | Potency [12]

O=C(O)c1cccc(C(F)(F)F)c1
inactive: Potency [1] | Potency [13] | Potency [3] | Potency [5] | Potency [6] | Potency [16] | Potency [17] | Potency [7] | Potency [8] | Potency [10] | Potency [11]

C=C(CC)C(=O)c1ccc(OCC(=O)O)c(Cl)c1Cl
inactive: Potency [1] | Potency [13] | Potency [5] | Potency [6] | Potency [17] | Potency [7] | Potency [8] | Potency [10]
